Screen size: about 220,000 compounds; about 2,300 (1%) were called active. Another 6% or so got no clear call; they are omitted. Only a selection was taken, and actives are over-represented in it overall. Values without a mark were called inactive. Calls follow the shape of the dose curve; as a rule, active = well fitted inhibition curve with a large enough effect; inconclusive = small, poorly fitted or top-dose-only effect, or effect the other way; inactive = no such curve, though single readings can be large or run the other way.
Molecular target: Neuropeptide S receptor (Homo sapiens) (UniProt Q6W5P4)
Sequence (Q6W5P4 whole entry, looked up): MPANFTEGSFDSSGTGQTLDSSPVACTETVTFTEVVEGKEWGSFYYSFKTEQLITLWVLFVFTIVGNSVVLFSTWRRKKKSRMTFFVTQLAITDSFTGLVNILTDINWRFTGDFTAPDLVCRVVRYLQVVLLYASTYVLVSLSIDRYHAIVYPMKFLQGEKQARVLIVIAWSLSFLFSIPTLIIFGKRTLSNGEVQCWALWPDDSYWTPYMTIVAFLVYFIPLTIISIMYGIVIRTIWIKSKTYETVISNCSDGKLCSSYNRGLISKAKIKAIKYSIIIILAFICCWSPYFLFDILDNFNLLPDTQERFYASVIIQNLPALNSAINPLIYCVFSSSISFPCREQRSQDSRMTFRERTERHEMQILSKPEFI
Experiment: qHTS Assay for Antagonists of the Neuropeptide S Receptor: cAMP Signal Transduction; also: nearly all actives have a fitted effect of over 50% in size
Conditions: CHO-NPSR cells, cAMP TR-FRET, antagonist mode; series mostly up to 38.3 µM; activity change, negative = inhibition: at the top concentration
From the text: NIH Chemical Genomics Center [NCGC] NIH Molecular Libraries Probe Production centers Network [MLPCN] MLPCN Grant: X01-DA026210-01 Assay Submitter (PI): Heilig, Markus Alexander NCGC Assay Overview: Neuropeptide S receptor (NPSR), previously known as GPR154, is a recently de-orphanized G protein coupled receptor. Its endogenous ligand is the 20 amino acids peptide Neuropeptide S (NPS). […] NPS and its receptor are found in various tissues. Specifically they are highly expressed in brain areas that have been implicated in modulation of arousal, stress and anxiety. Central administration of NPS in mice produces an unusual profile of activity by inducing wakefulness and arousal, while at the same time suppressing anxiety. Therefore, NPSR may represent a novel drug target for the treatment of sleep and anxiety disorders. To identify NPSR antagonists, we developed a cell-based cAMP assay. NPS can stimulate the production of cAMP in Chinese hamster ovary cells stably expressing NPS receptor. This change in intracellular cAMP level can be detected by a homogeneous LANCE cAMP assay based on the TR-FRET (time resolved fluorescence resonance energy transfer) between a europium-labeled cAMP tracer complex and a cAMP-specific antibody labeled with Alexa Fluor 647. The europium-labeled cAMP tracer complex is formed by the tight interaction between Biotin-cAMP (b-cAMP) and streptavidin labeled with Europium-W8044 chelate (Eu-SA). Light pulse at 320 nm excites the europium of the cAMP tracer and the energy emitted is transferred to the Alexa molecule bound to the cAMP antibody, generating a TR-FRET signal at 665 nm. Residual energy from the europium will produce a light at 620 nm. The native unlabeled cAMP from cell lysates competes with the europium-cAMP tracer for antibody binding and reversely reduces the emission signal of Alexa by interrupting FRET between the two labeled molecules. Both emission signals from the FRET donor (620 nm) and the acceptor (665 nm) can be detected by a plate reader in the TRF mode. Expression of result in fluorescence ratio (665 nm/620 nm) helps to normalize differences due to cell density and reagent dispensing. This assay was successfully optimized to a 1536-well plate format.
NCGC Assay Protocol Summary: A Chinese hamster ovary (CHO) cell line stably expressing the NPS receptor (CHO-NPSR) was obtained from Dr. Heilig lab at NIAAA and maintained in F-12 Kaighn's media (Invitrogen, Carlsbad, CA, 21127) supplemented with 10 % FBS, 100 units/ml penicillin, 100 ug/ml streptomycin and 250 ug/ml geneticin at 37C, 5% CO2 in a humidified atmosphere. Before the assay, aliquots of cells were frozen and stored at -135C. The assay was performed in 1536-well format. Data are reported for both the ratio of the two emission wavelengths, and also for the component 'donor' channel, Em2=620. Data were normalized to the controls for basal activity (DMSO only) and 100% inhibition (No NPS control). IC50 values were determined from concentration-response data modeled with the standard Hill equation. NPS 1536-well assay protocol: (1) Fresh or frozen CHO-NPSR cells were suspended in F-12 Kaighn's media supplemented with 10 % FBS, 100 units/ml penicillin and 100 ug/ml streptomycin. Cells were plated at 4 ul/well (1200 cells) to white, tissue culture treated 1536-well plates, and then cultured at 37C, 5 % CO2 for 16 to 30 hours. (2) Add 23 nl/well of compound in DMSO solution. The final titration for each compound was between 0.6 nM and 46 uM. (3) Add 1 ul of stimulation reagent (1X HBSS buffer, 5 mM HEPES, 0.1% BSA, 500 uM RO-201724 (Sigma-Aldrich, B8279), 1.5% Alexa 647-labeled anti-cAMP antibody (from Perkin Elmer), 100 nM NPS) (4) Incubation at 37C, 5 % CO2 for 60 min. (5) Add 1 ul/well detection reagent. Detection reagent was prepared by adding biotin labeled cAMP (4%), streptavidin labeled with Europium-W8044 chelate (1.33%) and TritonX-100 (1%) to detection buffer. […]
% is scaled to controls: 0 for no effect and ±100 for the full control effect; potency is read from the fitted curve at half-maximal effect.

Compound | activity change, negative = inhibition | Potency
CCN(CC)CCC(c1cc(OC)c(OC)c(OC)c1)c1c(OC)cc(OC)c2c(-c3ccccc3)cc(=O)oc12 (stereo unspecified) | -24.9% | 
O=C(Nc1ccc(S(=O)(=O)Nc2nccs2)cc1)c1cccc(S(=O)(=O)N2CCOCC2)c1 | 3.35% | 
O=C(O)c1cccnc1Sc1ncnc2sc3c(c12)CCC3 | -3.47% | 
Cn1c(C(=O)O)ccc1S(=O)(=O)N(Cc1ccccc1)Cc1ccccc1 | 35.6% | 
CCOC(=O)/C(=C\c1ccc([N+](=O)[O-])cc1)C(=O)c1cc(C(C)=O)c(Nc2ccccc2)s1 |  | 7.94 µM (active)
Cc1ccc2nc(-c3cccc(Br)c3)cc(C(=O)Nn3cnnc3)c2c1 | -9.85% | 
CCN1CCN(c2ccc([N+](=O)[O-])cc2C(=O)c2ccc(Cl)cc2)CC1 | -24.6% [at 46.1 µM] | 
CCC(=O)c1ccc(OCC(=O)Nc2ccc3nc(C)sc3c2)cc1 | -3.19% | 
Cc1sc(NC(=S)NC(=O)c2cccs2)nc1-c1ccc(CC(C)C)cc1 |  | 12.6 µM (active)
CC(C)n1c(CN2CCN(Cc3ccccc3)CC2)nc2ccccc21 | 15.9% | 
COc1cc(/C=C2/C(=O)NN(c3ccc(F)cc3)C2=O)cc([N+](=O)[O-])c1O | -10.9% | 
CC(=O)Nc1nc2ccccc2n1Cc1ccc(C)cc1 | 2.41% | 
O=C(O)CCC(=O)Nc1nc2ccc([N+](=O)[O-])cc2s1 | 36.1% | 
COc1ccc2cc1Oc1ccc(cc1)C[C@H]1c3cc(c(OC)cc3CCN1C)Oc1c(O)c(OC)cc3c1[C@H](C2)N(C)CC3 | 6.91% | 
O=C(/C(=C/c1cccc(Cl)c1)c1nc2ccccc2[nH]1)c1ccccc1 |  | 10 µM (active)
O=C(Nc1nc2ccc([N+](=O)[O-])cc2s1)c1ccncc1 | -23.6% | 
O=C(/C=C/c1ccccc1[N+](=O)[O-])OC1CCCCC1=O (stereo unspecified) | 1.58% | 
COc1ccc(/C(O)=C2/C(=O)C(=O)N(c3nc(C)c(C)s3)C2c2ccco2)cc1 (stereo unspecified) |  | 10 µM (active)
COc1ccc(C(=O)N/N=C2\CCS(=O)(=O)c3ccc(F)cc32)cc1OC | -2.66% | 
Cc1cccn2c(CNCC(C)Oc3cccnc3)c(C(=O)N3CCOCC3)nc12 (stereo unspecified) | 15.1% | 
C/C=C(\C)C(=O)N1CC2(CC(c3cccc(NC(=O)CCCCC)c3)=NO2)C[C@@H]1C(N)=O (stereo partly specified) | 15.3% | 
CCC1=NN2C(=N)/C(=C/c3cc(C)n(-c4ccccc4)c3C)C(=O)N=C2S1 | 19.1% | 
Cc1cccc(NC(=O)c2cc([N+](=O)[O-])ccc2N2CCN(C)CC2)c1 | -44.1% | 
O=C(NCc1ccccn1)c1cc(Br)ccc1Cl | 7.75% | 
O=C(Nc1cccnc1Oc1ncnc2cc(Cl)ccc12)c1ccc(F)cc1 | 4.01% | 
CCCc1nc2c(C)cc(-c3nc4ccccc4n3C)cc2n1Cc1ccc(-c2ccccc2C(=O)O)cc1 |  | 1.26 µM (active)

Compound | activity change, negative = inhibition | Potency
O=C(NCc1cccs1)c1cc(-c2ccccn2)nc2ccc(Br)cc12 |  | 10 µM (active)
N#CC1=C(SCc2ccc(C#N)cc2)N=C(N)C(c2nc(-c3ccccc3)cs2)C12CCCCC2 (stereo unspecified) |  | 3.98 µM (active)
NC(=S)Nc1c(Cl)cccc1Cl | 7.17% [at 7.67 µM] | 
O=C(NNC(=S)NC1CC2CCC1C2)c1ccc(Cl)cc1 (stereo unspecified) | -26.4% | 
CCC(=O)NC(=S)Nc1ccc(NC(=O)c2ccco2)c(Cl)c1 | -27.6% | 
CCCn1c(=NC(C)=O)c(C(=O)OCC)cc2c(=O)n3ccccc3nc21 | -12.6% [at 46.1 µM] | 
O=C(Nc1nnc(COc2ccccc2)s1)Nc1ccccc1F | 14.2% | 
CC(C)S(=O)(=O)c1csc(NC(=O)Nc2ccc(Cl)cc2)c1Cl | 14.8% [at 7.67 µM] | 
CCOc1ccc(/C(O)=C2\C(=O)C(=O)N(c3ccc(OC)cc3)C2c2ccccc2[N+](=O)[O-])cc1 (stereo unspecified) | 30.9% | 
CN1CCN(c2ccc(NC(=O)COc3ccc(Cl)cc3Cl)cc2)CC1 | 3.6% [at 7.67 µM] | 
CCc1nnc(NS(=O)(=O)c2ccc(NC(=S)NC(=O)c3cccs3)cc2)s1 | 27.6% | 
COc1ccccc1N(C)S(=O)(=O)c1ccc(C(=O)NC2CCCCCC2)cc1 | -52.7% | 
Cn1c(CO)cnc1SCc1ccccc1 | -2.33% [at 46.1 µM] | 
CCCCCCCCCCCCC(NC(C)=O)(C(=O)OCC)C(=O)OCC | 40.3% | 
CSc1c(SCc2ccccc2)cnn(Cc2ccccc2)c1=O |  | 10 µM (active)
CC[C@@H](C)[C@@H](C(=O)N1CCN(C(=O)OC(C)(C)C)CC1)n1cc(CCC(=O)O)nn1 | 25.2% | 
Cc1ccc(NC(=O)/C(=C/c2ccc([N+](=O)[O-])cc2)NC(=O)c2ccccc2)cc1 | 7.14% | 
N#CC1=C(SCc2ccccc2)NC(=O)C(C#N)C12CCCC2 (stereo unspecified) | 3.01% [at 46.1 µM] | 
O=C(Nc1ccccc1)O/N=C1/CCCc2occc21 | 2.04% | 
O=C(/C=C/c1ccccc1[N+](=O)[O-])NCC1CCCO1 (stereo unspecified) | 12.9% | 
CCOC(=O)c1c(C)[nH]c(=S)c(C#N)c1-c1ccccc1 |  | 7.94 µM (active)
Cc1ccc(C2C3=C(Nc4[nH]n(-c5ccccc5)c(=O)c42)c2ccccc2C3=O)cc1 (stereo unspecified) | -43.2% | 
Cc1ccc(-c2c[n+](CC(=O)Nc3ccccc3)c3n2CCC3)cc1 | -1.52% | 
CC(=O)c1c(C)[nH]c(=S)c(C#N)c1-c1ccc(F)cc1 | -16.5% | 
CCCN(CCC)S(=O)(=O)c1ccc(C(=O)N2CC3CCC(CC3)C2)cc1 | 59.1% | 

From PubChem BioAssay AID1461 (National Center for Advancing Translational Sciences (NCATS), 2008)
